MRP-1 activ – activates MRP-1 | H69AR cells + doxorubicin, viability rescue, CellTiter-Glo | viability increase, % at 10 µM | 0.61% of 140,000 active;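 active = viability gain under doxorubicin at or above a set limit, the compound median plus 3 SD, cut at about 4.7% in these data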;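 note: MRP-1 overexpressing cells given doxorubicin 25 µM after compound pretreatment; 18-22 h compound pretreatment then 72 h with doxorubicin before readout; 0% = doxorubicin-only wells and 100% = vehicle-treated cells without doxorubicin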
SDO1 yeast rescue – compounds rescuing growth of sdo1-depleted yeast, bone marrow failure model | S. cerevisiae sdo1-depleted JHY4D growth rescue, OD600 30 h; active compounds read high; pdr5 snq2 efflux-pump mutant strain | z-score at 10 µM | 0.21% of 140,000 active | AID 817;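 active = z-score above 3 at both the 24 hr and the 30 hr optical density reads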;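 note: z-score against mean and SD of all compound wells on the same plate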
Calb biofilm kill – kills Candida albicans biofilms; inhibition, % at 6 µM; 0.14% of 85,000 active; C. albicans biofilm + clotrimazole, Alamar Blue;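 active = inhibition above 20%; inactive = inhibition below 20%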;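 note: preformed 24 hr biofilms exposed to compound for 48 hr; 0% = biofilm without compound and 100% = blank killed by clotrimazole plus chlorhexidine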
MRP reversal – MRP-mediated drug resistance reversal | H69AR cells + 2 uM doxorubicin, CellTiter-Glo, 72 h | differential viability (reversal), % at 10 µM | 0.04% of 85,000 active;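 active = viability drop by adding the cancer drug above about 55%, with treated viability meeting a 40% cutoff, limit read from the data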;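 note: viability without doxorubicin minus viability with 2 µM doxorubicin for each compound; larger differential means the compound sensitizes cells more to doxorubicin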
An asterisk follows results filed as active. An excerpt weighted towards active compounds, which were near 0.98% of everything screened.

For O=c1[nH]c(N/N=C/c2ccccc2Br)nnc1-c1ccccc1 the results were MRP-1 activ 4.8* and SDO1 yeast rescue -0.88.
Screening CNc1sc(C(=O)c2cccs2)c(N)c1-c1nc2ccccc2s1 returned MRP-1 activ 9.0*, SDO1 yeast rescue -1.2, Calb biofilm kill 5 and MRP reversal -14.
`Cc1ccc(N(CC(=O)NCCSc2nc3ccccc3s2)S(=O)(=O)c2ccccc2)c(C)c1` gave MRP-1 activ -3 and SDO1 yeast rescue -1.3.
`COc1ccc(OC)c2[nH]c(=O)c(CCNC(=O)C(C)C)cc12` gave MRP-1 activ 2, SDO1 yeast rescue 0.37, Calb biofilm kill 4 and MRP reversal -6.
For CCn1nc(C)c(C2C(C#N)=C(N)OC3=C2C(=O)CC(C)(C)C3)c1C (centres undefined) the results were MRP-1 activ -1 and SDO1 yeast rescue 1.4.
`COC(=O)CN1C(=S)N(c2ccc(Cl)cc2)C(=O)C1CC(=O)Nc1ccc(F)cc1` (centres undefined) gave MRP-1 activ -2 and SDO1 yeast rescue 0.98.
Screening CNC(=O)COC(=O)/C=C/c1c(C)nn(-c2ccccc2)c1C returned MRP-1 activ -1 and SDO1 yeast rescue 0.19.
`c1cnc(SCCOc2cccc3ccccc23)nc1` gave MRP-1 activ 1, SDO1 yeast rescue -1, Calb biofilm kill -2 and MRP reversal 10.
For COc1ccc(-c2nc(-c3cccc(C)c3)no2)cc1OC the results were MRP-1 activ 5.5*, SDO1 yeast rescue -0.86, Calb biofilm kill 5 and MRP reversal -23.
Screening CC(C)Cn1c2c(c(O)c(C(=O)Nc3ncccc3O)c1=O)CCCC2 returned MRP-1 activ 1, SDO1 yeast rescue -2.2, Calb biofilm kill 8 and MRP reversal -14.
For COc1ccc(NC(=O)c2ccc(-n3cccn3)nc2)c(OC)c1 the results were MRP-1 activ -1 and SDO1 yeast rescue -0.03.
For Cc1cc(Br)ccc1NC(=O)CNC(=O)CN1C(=O)NC2(CCCCCC2)C1=O the results were MRP-1 activ 7.5*, SDO1 yeast rescue 0.24, Calb biofilm kill 5 and MRP reversal 2.
Screening Clc1nc(-c2n[nH]nc2Cl)n[nH]1 returned MRP-1 activ -2 and SDO1 yeast rescue 0.73.
`COc1ccc(/C=N/Nc2nnc(-c3ccccc3)c(=O)[nH]2)cc1` gave MRP-1 activ -4 and SDO1 yeast rescue 0.26.
CCOC(=O)c1[nH]c2ccc(C)cc2c1N was read as MRP-1 activ 5, SDO1 yeast rescue 0.08, Calb biofilm kill 4 and MRP reversal -4.
For COc1ccc(NC(=O)CCCC2CCCCC2)cc1S(=O)(=O)N1CCCCC1 the results were MRP-1 activ 5.7* and SDO1 yeast rescue 0.03.
For Cc1cc(Cl)c(S(=O)(=O)Nc2cccc(O)c2)cc1OCC(N)=O the results were MRP-1 activ -3 and SDO1 yeast rescue 1.
For O=C(N/N=C/c1ccccn1)c1cc(-c2ccc3ccccc3c2)n[nH]1 the results were MRP-1 activ 7.5* and SDO1 yeast rescue -1.7.
Screening Cc1c(C(=O)Nc2nnc(C(F)(F)F)s2)oc2ccccc12 returned MRP-1 activ 8.9*, SDO1 yeast rescue 1 and MRP reversal -20.
For N#Cc1nc(COc2ccc(Br)cc2)oc1NCCN1CCOCC1 the results were MRP-1 activ 7.7* and SDO1 yeast rescue -0.42.
CCOC(=O)CN1C(=O)C(C)(C)Oc2ccc(C(=O)Nc3ccccc3OC)cc21 was read as MRP-1 activ 5.3*, SDO1 yeast rescue -0.42, Calb biofilm kill 8 and MRP reversal -6.
Screening Cc1cc(C)[n+](-c2ccc(C(C)C)cc2)c2[nH]c(=O)[nH]c(=O)c12 returned MRP-1 activ -1 and SDO1 yeast rescue 0.27.
Cc1ccc(NC(=O)c2ccccc2-c2ccc(C(F)(F)F)cc2)cc1S(=O)(=O)N1CCOCC1 was read as MRP-1 activ -2 and SDO1 yeast rescue -0.64.
Screening CC(C)CC(=O)Nc1cc2nn(-c3ccccc3)nc2cc1Cl returned MRP-1 activ 0, SDO1 yeast rescue -0.3, Calb biofilm kill 53* and MRP reversal 6.
COc1cccc(Nc2ncc(C(=O)O)c3ccccc23)c1 was read as MRP-1 activ 5.1*, SDO1 yeast rescue 0.76, Calb biofilm kill -1 and MRP reversal 0.
O=C(Cc1ccccc1F)Nc1cccc2cccnc12 was read as MRP-1 activ 5.9* and SDO1 yeast rescue 0.07.
`COc1ccc(C)cc1NC(=O)COC(=O)C1CC1` gave MRP-1 activ 0 and SDO1 yeast rescue 1.2.
CC(C)Cn1c2c(c(O)c(C(=O)Nc3ccc(F)cc3)c1=O)CCCC2 was read as MRP-1 activ 6.3*, SDO1 yeast rescue -0.31, Calb biofilm kill -2 and MRP reversal -9.
O=C(CN1C(=O)/C(=C/c2ccccc2)SC1=S)Nc1ncc(Cc2ccccc2)s1 was read as MRP-1 activ 5.3* and SDO1 yeast rescue -1.6.
CCc1cccc(C)c1NC(=O)CO/N=C(\C)c1cc2ccccc2o1 was read as MRP-1 activ 0 and SDO1 yeast rescue 0.07.
Screening Cc1cc(N/N=C/c2ccc(O)cc2O)nc(-n2nc(C)cc2C)n1 returned MRP-1 activ 5.3* and SDO1 yeast rescue 0.
NNC(=O)[C@H]1C[C@@H]1c1ccccc1 was read as MRP-1 activ 0 and SDO1 yeast rescue 1.1.
O=C(NNC1=C(C(=O)C(F)(F)F)CCC1)c1cccc(Cl)c1 was read as MRP-1 activ 6.5*, SDO1 yeast rescue 0.31, Calb biofilm kill 4 and MRP reversal -23.
For Cc1ccc(S(=O)(=O)Nc2ccc(C(=O)OCC(=O)N(CCC#N)c3ccccc3)cc2)cc1C the results were MRP-1 activ -1 and SDO1 yeast rescue 0.25.
Screening Cc1nc2cc(-c3ccsc3-n3c(C)ccc3C)[nH]n2c(=O)c1Cl returned MRP-1 activ 6.0*, SDO1 yeast rescue 0.46, Calb biofilm kill 1 and MRP reversal -10.
COC(=O)c1sc(NC(=O)c2oc3ccccc3c2C)nc1C was read as MRP-1 activ -4, SDO1 yeast rescue 0.75, Calb biofilm kill 2 and MRP reversal -9.
`CC(=O)NC1=NN(c2ccccc2)C(=O)C1` gave MRP-1 activ -2 and SDO1 yeast rescue 0.85.
`O=C(CSc1cn(CCNC(=O)c2cccs2)c2ccccc12)NCC1CCCO1` (centres undefined) gave MRP-1 activ -1, SDO1 yeast rescue 0.72, Calb biofilm kill 33* and MRP reversal -7.
`O=C(NNC1=C(C(=O)C(F)(F)F)CCC1)c1ccc(Cl)cc1` gave MRP-1 activ 6.4*, SDO1 yeast rescue 0.42, Calb biofilm kill 8 and MRP reversal -28.
Screening CCCOc1ccc(CSC2=NCCN2)cc1[N+](=O)[O-] returned MRP-1 activ -1 and SDO1 yeast rescue 0.51.
COC(CNC(=O)C(=O)NCC1OCCN1C(=O)c1ccc(Cl)cc1)OC (centres undefined) was read as MRP-1 activ -2 and SDO1 yeast rescue 0.41.
